A short description of test [1]: inhibitors of CD8+ T cell-vesicle binding, pilot screen, LFA-1/ICAM-1 modulator project, MLPCN validation set, flow cytometry (AID 2523;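 active means response below a set limit, under 55% cells CD8-positive and vesicle-bound, and CD8 cells' 90th-percentile brightness under 279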;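 on vesicle binding response: mean PE anti-B7-1 fluorescence of CD8+ cells relative to row control; 100% = QL9-loaded vesicles with DMSO vehicle in the same plate row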). Particulars: 2C mouse CD8+ T cells, at 7 µM, stronger effect = lower value; double positive events: measured here: CD8+/vesicle+ event percentage. Background: Flow cytometry measures light scatter and fluorescence of single cells or particles in a stream.

Test [2] deals with Integrin beta-1 (Homo sapiens) + Integrin alpha-4 (Homo sapiens) (UniProt P13612+P05556). The test can be described thus: inhibition of HUTS-21 binding to VLA-4, pilot screen, VLA-4 allosteric modulator project, U937 cells, HUTS-21 mAb, flow cytometry, validation set (AID 2674;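 active means inhibition above 50%, about 3 SD of the validation set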;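 further: antibody binding induced by the VLA-4 ligand LDV present at three times its Kd; 0% = LDV ligand with antibody and no compound and 100% = antibody without LDV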). Particulars: HUTS-21 LIBS mAb binding, at 6.7 µM, stronger effect = higher value, binding induced by LDV ligand.
Chain of Integrin beta-1 (Homo sapiens) + Integrin alpha-4 (Homo sapiens) (P05556 whole entry, looked up): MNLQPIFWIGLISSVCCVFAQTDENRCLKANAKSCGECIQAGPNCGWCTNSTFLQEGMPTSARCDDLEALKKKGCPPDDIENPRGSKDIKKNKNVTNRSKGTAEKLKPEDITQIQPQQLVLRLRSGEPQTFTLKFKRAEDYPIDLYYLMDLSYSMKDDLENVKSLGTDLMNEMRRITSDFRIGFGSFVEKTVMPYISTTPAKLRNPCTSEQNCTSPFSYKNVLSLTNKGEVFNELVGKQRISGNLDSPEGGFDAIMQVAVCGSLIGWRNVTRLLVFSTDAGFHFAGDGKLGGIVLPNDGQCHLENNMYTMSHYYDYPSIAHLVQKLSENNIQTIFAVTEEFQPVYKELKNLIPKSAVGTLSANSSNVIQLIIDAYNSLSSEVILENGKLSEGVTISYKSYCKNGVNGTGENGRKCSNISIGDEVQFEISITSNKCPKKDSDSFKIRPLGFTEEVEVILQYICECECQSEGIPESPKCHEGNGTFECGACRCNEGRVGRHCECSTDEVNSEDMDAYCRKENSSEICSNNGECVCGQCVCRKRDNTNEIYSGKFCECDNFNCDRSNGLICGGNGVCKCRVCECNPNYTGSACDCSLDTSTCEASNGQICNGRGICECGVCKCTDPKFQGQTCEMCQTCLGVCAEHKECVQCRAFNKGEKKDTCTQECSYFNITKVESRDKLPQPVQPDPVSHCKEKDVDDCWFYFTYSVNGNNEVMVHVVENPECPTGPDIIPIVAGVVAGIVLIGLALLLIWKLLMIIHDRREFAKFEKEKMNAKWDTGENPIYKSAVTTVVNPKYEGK
Chain of Integrin beta-1 (Homo sapiens) + Integrin alpha-4 (Homo sapiens) (P13612 whole entry, looked up): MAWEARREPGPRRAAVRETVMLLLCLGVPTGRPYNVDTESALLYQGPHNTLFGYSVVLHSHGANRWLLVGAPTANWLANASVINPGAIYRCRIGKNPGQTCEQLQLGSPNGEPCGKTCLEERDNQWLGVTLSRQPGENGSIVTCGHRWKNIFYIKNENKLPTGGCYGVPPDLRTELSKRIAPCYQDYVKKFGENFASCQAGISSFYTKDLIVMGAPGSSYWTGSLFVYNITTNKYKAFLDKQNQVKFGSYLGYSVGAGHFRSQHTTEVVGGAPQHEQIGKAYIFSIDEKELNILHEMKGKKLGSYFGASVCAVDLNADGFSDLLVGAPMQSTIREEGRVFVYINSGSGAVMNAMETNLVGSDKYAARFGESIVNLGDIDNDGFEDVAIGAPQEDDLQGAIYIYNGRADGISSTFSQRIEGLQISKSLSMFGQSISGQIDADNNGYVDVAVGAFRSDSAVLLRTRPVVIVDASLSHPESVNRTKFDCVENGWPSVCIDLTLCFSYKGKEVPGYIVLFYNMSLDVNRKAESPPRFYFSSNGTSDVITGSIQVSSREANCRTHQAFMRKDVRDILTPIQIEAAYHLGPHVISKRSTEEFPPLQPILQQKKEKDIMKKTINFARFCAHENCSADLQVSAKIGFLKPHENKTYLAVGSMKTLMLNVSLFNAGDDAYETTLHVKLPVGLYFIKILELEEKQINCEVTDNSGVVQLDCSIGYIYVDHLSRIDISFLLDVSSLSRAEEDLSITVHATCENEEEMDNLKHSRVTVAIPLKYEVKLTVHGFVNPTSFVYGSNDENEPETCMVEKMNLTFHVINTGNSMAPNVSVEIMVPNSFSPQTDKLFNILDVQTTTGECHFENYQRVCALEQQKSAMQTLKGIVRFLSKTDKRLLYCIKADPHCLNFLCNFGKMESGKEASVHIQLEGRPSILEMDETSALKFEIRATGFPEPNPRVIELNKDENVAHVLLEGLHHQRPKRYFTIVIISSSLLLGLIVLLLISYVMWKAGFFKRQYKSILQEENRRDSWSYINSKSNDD

The nature of test [3]: superoxide lowering in aged yeast cells, pilot screen, validation compound set (AID 2706;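 active means superoxide response below 65% of plate, a cut near 3 SD across the whole screen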;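 further: yeast exposed to compound for one week at 30 degrees C before staining; 100% = mean of all compound wells on the same plate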). Conditions: S. cerevisiae aging, superoxide DHE fluorescence; at 10 µM, stronger effect = lower value.
Test [4] has as its target Beta-adrenergic receptor kinase 1 (Homo sapiens) (UniProt P25098). The test can be described thus: GRK2 binders displacing RNA aptamer, biochemical, validation, human GRK2, bead flow cytometry (AID 488806;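 active means aptamer binding inhibition above 30%, about 3 SD of noise from non-fluorescent compounds; inactive means inhibition at or below 30%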). Conditions: bead-bound GRK2, FAM-aptamer displacement, at 10 µM, stronger effect = higher value.
The target of test [5] is Beta-2 adrenergic receptor (Homo sapiens) (UniProt P07550). Nature of the test: beta2AR agonists driving receptor internalization, pilot screen, cell-based, FAP fluorogen, flow cytometry, validation set (AID 504459;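 active means percent response above 42, roughly 3 SD of non-fluorescent test compounds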;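 further: agonist-driven loss of surface beta2AR via internalization measured by FAP dye flow cytometry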). Conditions: Am2.2-beta2AR cells, FAP surface receptor flow cytometry; at 10 µM; stronger effect = higher value.
Chain of Beta-2 adrenergic receptor (Homo sapiens) (P07550 whole entry, looked up): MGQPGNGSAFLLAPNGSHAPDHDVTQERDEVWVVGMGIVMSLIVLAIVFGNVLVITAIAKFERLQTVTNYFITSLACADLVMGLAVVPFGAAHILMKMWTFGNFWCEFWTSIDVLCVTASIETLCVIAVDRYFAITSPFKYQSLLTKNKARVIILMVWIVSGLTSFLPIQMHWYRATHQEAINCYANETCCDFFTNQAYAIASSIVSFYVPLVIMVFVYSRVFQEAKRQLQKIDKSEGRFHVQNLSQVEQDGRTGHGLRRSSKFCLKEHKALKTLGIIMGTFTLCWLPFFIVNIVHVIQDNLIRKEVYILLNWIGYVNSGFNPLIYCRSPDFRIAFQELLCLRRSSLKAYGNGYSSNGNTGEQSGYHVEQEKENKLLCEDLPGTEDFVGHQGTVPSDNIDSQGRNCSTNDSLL
For test [6], the target named is AP-2 complex subunit beta (Homo sapiens) (UniProt P63010). Nature of the test: inhibitors of arrestin peptide binding to AP2, pilot screen, biochemical, validation set, GST-AP2 beads, flow cytometry (AID 504541;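 active means inhibition above 54%, about 3 SD of non-fluorescent compounds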;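 further: AP2 carries R879A mutation and is captured from E. coli lysate; bead-bound FITC arrestin peptide fluorescence measuring arrestin peptide binding to AP2; 0% = DMSO wells and 100% = excess unlabeled arrestin peptide control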). Conditions: FITC arrestin peptide, at 10 µM, stronger effect = higher value, AP2 beta2 appendage fragment, R879A mutant.
Chain of AP-2 complex subunit beta (Homo sapiens) (P63010 whole entry, looked up, the tested form may be a part, one chain of several): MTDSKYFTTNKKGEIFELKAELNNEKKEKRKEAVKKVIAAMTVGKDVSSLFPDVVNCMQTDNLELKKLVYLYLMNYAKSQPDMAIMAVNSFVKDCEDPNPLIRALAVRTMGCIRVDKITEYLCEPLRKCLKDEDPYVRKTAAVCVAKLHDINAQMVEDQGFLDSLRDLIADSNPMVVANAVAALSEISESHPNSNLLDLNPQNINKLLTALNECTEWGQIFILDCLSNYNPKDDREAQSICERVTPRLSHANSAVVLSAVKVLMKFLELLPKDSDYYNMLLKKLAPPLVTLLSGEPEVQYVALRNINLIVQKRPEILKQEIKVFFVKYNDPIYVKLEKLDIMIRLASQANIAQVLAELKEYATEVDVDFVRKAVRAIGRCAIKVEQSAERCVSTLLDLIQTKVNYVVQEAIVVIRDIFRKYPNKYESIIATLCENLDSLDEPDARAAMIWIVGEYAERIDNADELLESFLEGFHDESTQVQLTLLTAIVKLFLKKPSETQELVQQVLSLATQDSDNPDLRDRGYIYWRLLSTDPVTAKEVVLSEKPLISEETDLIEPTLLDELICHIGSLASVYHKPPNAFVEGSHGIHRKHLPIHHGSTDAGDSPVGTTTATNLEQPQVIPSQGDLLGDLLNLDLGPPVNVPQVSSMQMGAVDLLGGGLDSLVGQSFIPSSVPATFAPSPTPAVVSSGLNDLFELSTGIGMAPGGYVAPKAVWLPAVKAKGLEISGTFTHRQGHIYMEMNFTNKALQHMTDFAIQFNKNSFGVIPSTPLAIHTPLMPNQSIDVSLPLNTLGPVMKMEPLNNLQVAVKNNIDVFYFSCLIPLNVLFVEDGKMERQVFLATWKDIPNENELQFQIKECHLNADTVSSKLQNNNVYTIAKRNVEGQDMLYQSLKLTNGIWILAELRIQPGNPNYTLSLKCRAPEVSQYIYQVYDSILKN
A short description of test [7]: yeast V-ATPase proton transport modulators, S. cerevisiae, pHLuorin, HTS validation (AID 504600; in the data active means response above about 15%;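 further: plate controls were DMSO for no effect and reference compound for full effect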). Particulars: S. cerevisiae pHLuorin cytosolic pH, at 10 µM, stronger effect = higher value.
Test [8] concerns anti-desmoglein-3 scFv antibody binding to human DSG3. Nature of the test: inhibitors of anti-DSG3 scFv binding to DSG3, pilot screen, biochemical, validation compound set, bead-based, flow cytometry (AID 588368;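 active means binding below the plate cutoff, the plate median minus 3 SD, with a reading above zero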;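 further: signal is the median channel fluorescence of bead-bound GFP antibody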). Particulars: Protein G beads, DSG3-Fc, scFv-GFP binding, at 10 µM, stronger effect = lower value.
Test [9] in a line: inhibitors of fungal efflux pumps CDR1, CDR2, MDR1, pilot screen, validation compound set, multiplex, phenotypic (AID 588506;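 active means efflux inhibition above 0.42, the validation set average plus 4 SD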;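 further: Nile Red retained in cells so higher fluorescence means more efflux inhibition; 0 = negative control wells and 1 = enniatin B 25 µM full block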). Conditions: S. cerevisiae pump-expressing triplex, Nile Red efflux flow cytometry; at 10 µM; stronger effect = higher value; the pumps come from Candida albicans.
Test [10] concerns the target ATP-binding cassette sub-family B member 6 (Homo sapiens) (UniProt Q9NP58). Nature of the test: ABCB6 transporter inhibitors, pilot screen, K562-ABCB6 cells, flow cytometry, validation set (AID 588550;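 active means inhibition above the screen-wide mean plus 3 SD, about 51%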;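 further: 0% = DMSO wells and 100% = benzethonium chloride 70 µM positive control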). Conditions: K562-ABCB6 porphyrin accumulation, 1 h, at 10 µM, stronger effect = higher value.
Test [11] in a line: promoters of myeloid differentiation in arrested cells, primary screen, cell-based, GFP/MAC1 double positive, flow cytometry, validation set (AID 588685).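 Further: compound exposure lasts four days before antibody staining and flow analysis; 0% = DMSO wells and 100% = 5 µM fulvestrant positive control.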 Particulars: ER-HoxA9 marrow cells, stronger effect = higher value, normalized: vehicle 0, fulvestrant 100.

Calls of active or inactive are those of the source.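 How the source made its calls, unless noted: active means differentiation response of at least 50%, scaled between solvent and reference control, from cells with both markers; inactive means the rest.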

Chain of Beta-adrenergic receptor kinase 1 (Homo sapiens) (P25098 whole entry, looked up): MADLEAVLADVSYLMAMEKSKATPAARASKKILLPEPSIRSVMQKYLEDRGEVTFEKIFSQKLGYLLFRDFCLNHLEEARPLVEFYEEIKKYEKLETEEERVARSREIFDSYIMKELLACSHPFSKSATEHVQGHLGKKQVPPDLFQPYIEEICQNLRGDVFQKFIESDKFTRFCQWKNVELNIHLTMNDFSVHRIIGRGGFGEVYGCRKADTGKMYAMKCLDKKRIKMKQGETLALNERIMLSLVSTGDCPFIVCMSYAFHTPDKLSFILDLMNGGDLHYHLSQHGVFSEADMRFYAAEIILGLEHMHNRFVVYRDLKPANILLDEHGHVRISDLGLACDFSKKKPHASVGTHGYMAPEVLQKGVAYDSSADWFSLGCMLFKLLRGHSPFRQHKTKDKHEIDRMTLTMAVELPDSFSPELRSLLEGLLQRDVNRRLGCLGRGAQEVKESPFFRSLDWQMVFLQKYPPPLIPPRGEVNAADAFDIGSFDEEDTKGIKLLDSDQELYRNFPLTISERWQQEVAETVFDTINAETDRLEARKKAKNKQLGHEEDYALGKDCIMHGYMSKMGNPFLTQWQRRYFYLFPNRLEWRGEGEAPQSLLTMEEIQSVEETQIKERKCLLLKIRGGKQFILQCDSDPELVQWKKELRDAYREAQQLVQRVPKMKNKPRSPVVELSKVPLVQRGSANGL
Chain of ATP-binding cassette sub-family B member 6 (Homo sapiens) (Q9NP58 whole entry, looked up): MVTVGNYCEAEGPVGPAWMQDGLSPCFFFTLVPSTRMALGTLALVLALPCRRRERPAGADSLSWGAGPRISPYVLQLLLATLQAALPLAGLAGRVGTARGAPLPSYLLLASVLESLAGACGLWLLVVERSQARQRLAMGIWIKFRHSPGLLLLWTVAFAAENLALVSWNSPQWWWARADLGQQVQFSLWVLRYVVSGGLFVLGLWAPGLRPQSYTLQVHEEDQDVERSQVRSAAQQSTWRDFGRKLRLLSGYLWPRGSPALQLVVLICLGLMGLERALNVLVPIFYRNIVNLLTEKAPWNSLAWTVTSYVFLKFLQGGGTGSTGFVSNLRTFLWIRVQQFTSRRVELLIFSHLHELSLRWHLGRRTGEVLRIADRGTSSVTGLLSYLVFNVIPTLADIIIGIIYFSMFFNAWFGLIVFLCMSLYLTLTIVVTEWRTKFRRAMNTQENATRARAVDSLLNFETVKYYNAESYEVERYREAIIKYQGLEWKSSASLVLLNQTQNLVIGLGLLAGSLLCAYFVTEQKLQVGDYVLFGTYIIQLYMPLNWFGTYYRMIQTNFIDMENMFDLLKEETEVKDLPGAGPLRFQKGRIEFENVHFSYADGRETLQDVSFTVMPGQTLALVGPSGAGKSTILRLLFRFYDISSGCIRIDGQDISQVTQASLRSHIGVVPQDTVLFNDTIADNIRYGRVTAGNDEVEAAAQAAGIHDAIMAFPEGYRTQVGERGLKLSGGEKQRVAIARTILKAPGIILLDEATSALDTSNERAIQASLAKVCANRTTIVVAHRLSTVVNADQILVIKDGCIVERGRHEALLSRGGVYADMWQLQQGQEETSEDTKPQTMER

A word on the inhibition: it is the relative decrease from the control value, in per cent. The compound `CCC12CN3CC(CC)(CN(C1)C31C(=O)N(C)c3ccc(C)cc31)C2=O` (configuration not stated) came in with a double positive events in [1] of 59.5%. The vesicle binding response in test [1] was 181% (inactive). Moreover, the inhibition in [2] was -2.82% (inactive); in [6] it was 0.32% (inactive); in test [10], -1% (inactive). In addition, the superoxide response (% of plate) in test [3] is 94.6% (inactive). Further, the aptamer binding inhibition in [4] is -3% (inactive). Further, the response was -18.8% (inactive) in [5] and 4.91% (inactive) in [7]. Further, in [8], the binding (% of control) was 102% (inactive). Besides, the efflux inhibition (fraction of control) in test [9] was 0 (inactive). Besides, the differentiation response in [11] is -10.9% (inactive).
Turning to `CC(=O)Oc1ccc(C2OC(=O)c3ccccc3N2C(C)=O)cc1` (configuration not stated), the double positive events in [1] was 63.2%. For the same compound, the vesicle binding response in test [1] is 146% (inactive). In addition, the inhibition in test [2] was 19% (inactive); in [6] it was 0.53% (inactive); in test [10], 8% (inactive). For the same compound, in test [3], the superoxide response (% of plate) is 98.4% (inactive). The aptamer binding inhibition in [4] was 1% (inactive). The response in test [5] is 15.3% (inactive); in [7], -2.98% (inactive). In [8], the binding (% of control) was 98.1% (inactive). For the same compound, in test [9], the efflux inhibition (fraction of control) was 0.03 (inactive). For the same compound, in test [11], the differentiation response is -4.57% (inactive).
In test [1], `CC(=O)OCC(=O)[C@@]1(OC(C)=O)[C@@H](C)C[C@H]2[C@@H]3C[C@H](F)C4=CC(=O)C=C[C@]4(C)[C@@]3(F)[C@@H](O)C[C@@]21C` displayed a double positive events of 61.9%. For the same compound, in test [1], the vesicle binding response was 157% (inactive). For the same compound, the inhibition in test [2] was -11.8% (inactive); in test [6] it was 1.66% (inactive); in test [10], -2% (inactive). The superoxide response (% of plate) in test [3] was 97.6% (inactive). For the same compound, the aptamer binding inhibition in [4] was -1% (inactive). The response is 5.99% (inactive) in test [5] and -2.14% (inactive) in [7]. Further, the binding (% of control) in [8] was 103% (inactive). The efflux inhibition (fraction of control) in test [9] was -0.015 (inactive). The differentiation response in test [11] was 4.2% (inactive).
`CC1(C)CC(=O)C(C2(O)C(=O)Nc3ccccc32)CO1` (configuration not stated): the double positive events in test [1] was found to be 69%. Besides, the vesicle binding response in [1] is 183% (inactive). In addition, the inhibition in test [2] is 11.7% (inactive); in test [6], 0.15% (inactive); in test [10] it was 12% (inactive). Also, the superoxide response (% of plate) in test [3] is 92.3% (inactive). In addition, the aptamer binding inhibition in [4] is 3% (inactive). The response was 7.56% (inactive) in test [5] and 2.36% (inactive) in test [7]. In addition, the binding (% of control) in test [8] was 105% (inactive). Moreover, the efflux inhibition (fraction of control) in [9] was 0.12 (inactive). Besides, in test [11], the differentiation response is -16.8% (inactive).
As to `COc1ccc(CN(CCC(c2ccc(F)cc2)C2CCOC(C)(C)C2)C(=O)c2ccco2)cc1` (configuration not stated), in test [1], the double positive events was 59.4%. Moreover, in test [1], the vesicle binding response was 144% (inactive). For the same compound, the inhibition was -8.62% (inactive) in test [2], -11.3% (inactive) in [6] and 3% (inactive) in [10]. Besides, the superoxide response (% of plate) in [3] is 104% (inactive). In [4], the aptamer binding inhibition was 5% (inactive). Also, the results for the response in [5] and in test [7] were 22.1% (inactive) and 1.03% (inactive), respectively. Besides, the binding (% of control) in test [8] is 101% (inactive). The efflux inhibition (fraction of control) in [9] was 0.12 (inactive). Also, the differentiation response in test [11] is -13.6% (inactive).
On to `COC1CCCCC1Nc1ccc(C)c(C)c1` (configuration not stated), for which, in test [1], the double positive events came to 59.5%. The vesicle binding response in test [1] is 262% (inactive). Besides, the inhibition in test [2] is -1.79% (inactive); in [6], -5.05% (inactive); in test [10], 5% (inactive). Besides, the superoxide response (% of plate) in [3] was 100% (inactive). Moreover, the aptamer binding inhibition in test [4] is 5% (inactive). Also, the response was 6.1% (inactive) in [5] and 0.08% (inactive) in test [7]. The binding (% of control) in test [8] is 94.7% (inactive). Moreover, the efflux inhibition (fraction of control) in test [9] was 0.05 (inactive). Further, in test [11], the differentiation response is -12% (inactive).

The values above are taken from PubChem BioAssay.
